The results in this text go back to PMC7862700, “An all-to-all approach to the identification of sequence-specific readers for epigenetic DNA modifications on cytosine”.

Experiment in all cases: DAPPL (digital affinity profiling via proximity ligation, sequencing); 10 mM Tris-HCl pH 7.5, 50 mM NaCl, 1 mM DTT, 4% glycerol, room temperature, 30 min; GST-TFs on glutathione beads, 16-mer random dsDNA library, 0.1% formaldehyde crosslink after washing; high values mean tight binding
For one assay, the target named is ELF1 (Homo sapiens, UniProt P32519 1-619). Particulars: protein: recombinant; tags: N-terminal GST; dsDNA, one strand shown. The procedure, abridged:
(§1)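 Human transcription factors were made in yeast as GST fusions, captured on glutathione beads and barcoded with DNA. With a tag-only sample included, the pool was incubated with 200 nmole of a random double-stranded 16-mer DNA library in Tris/NaCl/DTT/glycerol buffer at room temperature for 30 min, then crosslinked with 0.1% formaldehyde after washing, ligated by proximity, amplified and sequenced. For binding signal, each hexamer's read frequency for a factor is divided by its frequency for the tag-only sample.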

For a further assay, the target named is T1, ELK3 (Homo sapiens, UniProt P41970 1-407).
T1 sequence: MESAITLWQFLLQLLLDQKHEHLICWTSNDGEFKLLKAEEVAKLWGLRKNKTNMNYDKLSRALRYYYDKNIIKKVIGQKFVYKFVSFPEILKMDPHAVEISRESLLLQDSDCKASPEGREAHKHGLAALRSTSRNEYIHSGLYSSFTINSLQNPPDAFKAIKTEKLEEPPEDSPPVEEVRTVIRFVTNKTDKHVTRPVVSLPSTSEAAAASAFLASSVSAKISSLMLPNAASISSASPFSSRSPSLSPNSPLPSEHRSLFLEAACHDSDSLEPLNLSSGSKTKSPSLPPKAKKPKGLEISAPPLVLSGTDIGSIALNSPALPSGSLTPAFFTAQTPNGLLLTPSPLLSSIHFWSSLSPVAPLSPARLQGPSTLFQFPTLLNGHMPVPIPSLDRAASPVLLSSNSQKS
Particulars: protein: recombinant; tags: N-terminal GST; dsDNA, one strand shown. The procedure, abridged: as §1

The target of another assay is HSF1 (Homo sapiens, UniProt Q00613 1-529). Particulars: protein: recombinant; tags: N-terminal GST; chain copies: 3; dsDNA, one strand shown. The procedure, abridged: as §1
Chain of HSF1 (Q00613 whole entry): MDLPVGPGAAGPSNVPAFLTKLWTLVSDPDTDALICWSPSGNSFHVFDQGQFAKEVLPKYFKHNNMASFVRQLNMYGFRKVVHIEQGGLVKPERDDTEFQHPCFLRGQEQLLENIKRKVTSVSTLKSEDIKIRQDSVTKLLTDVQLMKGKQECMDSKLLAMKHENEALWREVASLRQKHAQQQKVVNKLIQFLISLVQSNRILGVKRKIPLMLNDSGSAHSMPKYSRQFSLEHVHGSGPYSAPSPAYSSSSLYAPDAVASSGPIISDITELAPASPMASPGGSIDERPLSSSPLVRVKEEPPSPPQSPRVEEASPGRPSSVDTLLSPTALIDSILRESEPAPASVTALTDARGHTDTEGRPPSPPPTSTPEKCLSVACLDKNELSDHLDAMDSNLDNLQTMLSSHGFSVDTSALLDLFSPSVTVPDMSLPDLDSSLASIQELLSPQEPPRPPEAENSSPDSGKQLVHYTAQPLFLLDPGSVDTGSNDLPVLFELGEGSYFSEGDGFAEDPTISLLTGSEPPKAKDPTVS
The target of a further assay is T2, ELK4 (Homo sapiens, UniProt P28324-2 1-405).
T2 sequence: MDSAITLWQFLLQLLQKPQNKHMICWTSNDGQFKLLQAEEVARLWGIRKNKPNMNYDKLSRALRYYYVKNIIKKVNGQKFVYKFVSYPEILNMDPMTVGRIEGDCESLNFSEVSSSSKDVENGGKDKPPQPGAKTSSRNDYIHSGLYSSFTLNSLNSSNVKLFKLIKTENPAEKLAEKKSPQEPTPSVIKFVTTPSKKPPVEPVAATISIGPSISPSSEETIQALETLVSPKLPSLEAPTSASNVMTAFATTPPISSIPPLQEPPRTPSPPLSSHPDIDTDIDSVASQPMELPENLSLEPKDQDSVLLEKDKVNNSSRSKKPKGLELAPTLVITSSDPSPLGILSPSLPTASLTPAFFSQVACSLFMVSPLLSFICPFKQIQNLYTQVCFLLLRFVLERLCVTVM
Particulars: protein: recombinant; tags: N-terminal GST; dsDNA, one strand shown. The procedure, abridged:
as §1

The next assay addresses T3, ELF3 (Homo sapiens, UniProt P78545 1-371).
T3 sequence: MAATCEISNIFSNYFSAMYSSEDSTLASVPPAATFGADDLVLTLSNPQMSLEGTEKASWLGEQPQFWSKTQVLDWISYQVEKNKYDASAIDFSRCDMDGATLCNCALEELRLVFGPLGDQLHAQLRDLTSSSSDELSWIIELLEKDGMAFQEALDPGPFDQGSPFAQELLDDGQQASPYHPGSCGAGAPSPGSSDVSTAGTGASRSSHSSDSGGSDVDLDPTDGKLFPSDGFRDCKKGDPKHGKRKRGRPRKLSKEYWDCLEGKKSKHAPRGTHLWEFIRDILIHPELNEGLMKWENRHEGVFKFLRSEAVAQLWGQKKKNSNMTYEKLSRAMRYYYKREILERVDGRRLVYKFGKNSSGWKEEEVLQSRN
Particulars: protein: recombinant; tags: N-terminal GST; dsDNA, one strand shown. The procedure, abridged: as §1

The target of another assay is CRX (Homo sapiens, UniProt O43186 1-299). Particulars: protein: recombinant; tags: N-terminal GST; dsDNA, one strand shown. The procedure, abridged: as §1
Chain of CRX (O43186 whole entry): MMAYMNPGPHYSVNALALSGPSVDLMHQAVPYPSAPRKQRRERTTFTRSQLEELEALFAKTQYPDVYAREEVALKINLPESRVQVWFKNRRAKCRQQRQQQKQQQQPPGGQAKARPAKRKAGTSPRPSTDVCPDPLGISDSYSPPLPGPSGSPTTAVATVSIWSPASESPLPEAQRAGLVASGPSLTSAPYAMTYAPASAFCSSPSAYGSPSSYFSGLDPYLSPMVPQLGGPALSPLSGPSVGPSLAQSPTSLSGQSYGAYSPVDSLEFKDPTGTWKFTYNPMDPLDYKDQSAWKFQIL
In another assay the target is T4, ERF (Homo sapiens, UniProt P50548 1-548).
T4 sequence: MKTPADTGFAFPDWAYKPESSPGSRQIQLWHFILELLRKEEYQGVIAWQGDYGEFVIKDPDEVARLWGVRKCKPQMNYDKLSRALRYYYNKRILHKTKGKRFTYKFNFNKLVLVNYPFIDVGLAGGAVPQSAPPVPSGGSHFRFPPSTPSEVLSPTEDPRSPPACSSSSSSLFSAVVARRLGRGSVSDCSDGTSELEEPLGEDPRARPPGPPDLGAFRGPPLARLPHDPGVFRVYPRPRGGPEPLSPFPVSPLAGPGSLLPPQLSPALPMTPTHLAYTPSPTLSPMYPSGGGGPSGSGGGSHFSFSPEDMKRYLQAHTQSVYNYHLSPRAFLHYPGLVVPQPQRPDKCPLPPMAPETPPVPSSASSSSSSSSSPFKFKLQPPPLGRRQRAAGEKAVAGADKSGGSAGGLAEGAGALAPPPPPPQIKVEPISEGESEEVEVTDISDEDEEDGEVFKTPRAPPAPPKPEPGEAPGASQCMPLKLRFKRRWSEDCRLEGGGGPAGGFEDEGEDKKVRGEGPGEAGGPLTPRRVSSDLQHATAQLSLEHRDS
Particulars: protein: recombinant; tags: N-terminal GST; dsDNA, one strand shown. In a few lines: as §1

The target of the next assay is T5, ETV3L (Homo sapiens, UniProt Q6ZN32 1-361).
T5 sequence: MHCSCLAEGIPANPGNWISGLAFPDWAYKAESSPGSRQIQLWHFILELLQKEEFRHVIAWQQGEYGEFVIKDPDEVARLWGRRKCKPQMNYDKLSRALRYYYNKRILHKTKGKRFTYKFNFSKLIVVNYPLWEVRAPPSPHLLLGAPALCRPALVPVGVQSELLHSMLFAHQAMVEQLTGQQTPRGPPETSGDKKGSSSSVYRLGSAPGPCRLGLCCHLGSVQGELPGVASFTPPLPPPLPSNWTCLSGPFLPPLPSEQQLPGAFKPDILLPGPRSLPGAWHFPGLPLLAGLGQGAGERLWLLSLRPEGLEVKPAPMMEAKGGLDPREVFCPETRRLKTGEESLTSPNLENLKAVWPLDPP
Particulars: protein: recombinant; tags: N-terminal GST; dsDNA, one strand shown. The procedure, abridged:
as §1

Another assay addresses T6, ETV7 (Homo sapiens, UniProt Q9Y603 1-341).
T6 sequence: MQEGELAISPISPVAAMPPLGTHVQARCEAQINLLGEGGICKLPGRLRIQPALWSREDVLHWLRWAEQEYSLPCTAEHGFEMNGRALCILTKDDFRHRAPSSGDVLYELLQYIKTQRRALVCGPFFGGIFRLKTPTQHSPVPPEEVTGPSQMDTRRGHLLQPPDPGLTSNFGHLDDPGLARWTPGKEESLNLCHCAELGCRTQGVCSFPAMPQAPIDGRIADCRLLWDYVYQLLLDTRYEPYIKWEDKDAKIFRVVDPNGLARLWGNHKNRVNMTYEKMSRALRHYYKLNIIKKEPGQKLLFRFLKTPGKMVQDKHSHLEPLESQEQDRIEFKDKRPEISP
Particulars: protein: recombinant; tags: N-terminal GST; dsDNA, one strand shown. In a few lines: as §1

The target of the next assay is T7, GABPA (Homo sapiens, UniProt Q06546 1-454).
T7 sequence: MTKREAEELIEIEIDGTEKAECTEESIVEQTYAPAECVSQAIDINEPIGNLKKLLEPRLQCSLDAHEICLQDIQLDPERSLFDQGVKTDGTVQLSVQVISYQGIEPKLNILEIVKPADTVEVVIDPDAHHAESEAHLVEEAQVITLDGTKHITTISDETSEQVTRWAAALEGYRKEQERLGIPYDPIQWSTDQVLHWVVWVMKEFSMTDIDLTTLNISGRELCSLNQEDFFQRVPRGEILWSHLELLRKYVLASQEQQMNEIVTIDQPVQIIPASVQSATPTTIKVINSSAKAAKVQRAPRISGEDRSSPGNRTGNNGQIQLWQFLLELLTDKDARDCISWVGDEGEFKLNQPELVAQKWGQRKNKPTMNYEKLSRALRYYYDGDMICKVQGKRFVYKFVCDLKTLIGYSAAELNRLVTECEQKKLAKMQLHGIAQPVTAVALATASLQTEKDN
Particulars: protein: recombinant; tags: N-terminal GST; dsDNA, one strand shown. In a few lines: as §1

In the next assay the target is T8, EHF (Homo sapiens, UniProt Q9NZC4 1-300).
T8 sequence: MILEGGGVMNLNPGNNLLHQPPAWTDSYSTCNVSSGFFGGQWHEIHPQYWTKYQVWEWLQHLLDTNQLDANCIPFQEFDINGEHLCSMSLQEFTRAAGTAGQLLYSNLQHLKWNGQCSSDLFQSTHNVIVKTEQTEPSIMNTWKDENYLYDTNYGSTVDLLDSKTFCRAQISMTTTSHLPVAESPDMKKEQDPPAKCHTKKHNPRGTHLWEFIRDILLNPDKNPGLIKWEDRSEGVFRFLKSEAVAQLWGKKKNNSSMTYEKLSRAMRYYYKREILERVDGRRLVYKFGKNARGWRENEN
Particulars: protein: recombinant; tags: N-terminal GST; dsDNA, one strand shown. In a few lines: as §1

A further assay concerns the target SPI1 (Homo sapiens, UniProt P17947 1-270). Particulars: protein: recombinant; tags: N-terminal GST; dsDNA, one strand shown. The procedure, abridged:
as §1

Another assay addresses T9, FEV (Homo sapiens, UniProt Q99581 1-238).
T9 sequence: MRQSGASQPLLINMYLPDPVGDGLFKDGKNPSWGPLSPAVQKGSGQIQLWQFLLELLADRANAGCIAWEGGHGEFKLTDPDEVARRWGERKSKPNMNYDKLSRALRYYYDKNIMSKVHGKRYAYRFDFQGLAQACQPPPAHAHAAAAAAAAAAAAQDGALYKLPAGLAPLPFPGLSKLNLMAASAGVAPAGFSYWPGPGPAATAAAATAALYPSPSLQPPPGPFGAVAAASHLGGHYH
Particulars: protein: recombinant; tags: N-terminal GST; dsDNA, one strand shown. In a few lines: as §1

A further assay has as its target ELF4 (Homo sapiens, UniProt Q99607 1-663). Particulars: protein: recombinant; tags: N-terminal GST; dsDNA, one strand shown. In a few lines:
as §1

The target of the next assay is T10, ETS2 (Homo sapiens, UniProt P15036 1-469).
T10 sequence: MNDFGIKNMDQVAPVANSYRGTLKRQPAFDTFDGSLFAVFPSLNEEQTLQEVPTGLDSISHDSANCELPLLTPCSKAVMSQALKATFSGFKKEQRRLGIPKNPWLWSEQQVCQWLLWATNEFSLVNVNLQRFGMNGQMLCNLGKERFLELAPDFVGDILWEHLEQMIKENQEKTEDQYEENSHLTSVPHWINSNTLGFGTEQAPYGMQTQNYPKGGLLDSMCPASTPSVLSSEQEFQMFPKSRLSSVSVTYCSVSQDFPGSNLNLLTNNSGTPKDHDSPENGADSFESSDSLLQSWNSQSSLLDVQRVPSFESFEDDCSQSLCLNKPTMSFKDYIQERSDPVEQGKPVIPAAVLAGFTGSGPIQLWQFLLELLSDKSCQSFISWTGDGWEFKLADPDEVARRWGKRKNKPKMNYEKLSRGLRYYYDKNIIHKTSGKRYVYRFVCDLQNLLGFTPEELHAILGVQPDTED
Particulars: protein: recombinant; tags: N-terminal GST; dsDNA, one strand shown. The procedure, abridged:
as §1

The target of the next assay is ETV6 (Homo sapiens, UniProt P41212 1-452). Particulars: protein: recombinant; tags: N-terminal GST; dsDNA, one strand shown. The procedure, abridged:
as §1

Chain of ELF1 (P32519 whole entry, the tested form may be a part): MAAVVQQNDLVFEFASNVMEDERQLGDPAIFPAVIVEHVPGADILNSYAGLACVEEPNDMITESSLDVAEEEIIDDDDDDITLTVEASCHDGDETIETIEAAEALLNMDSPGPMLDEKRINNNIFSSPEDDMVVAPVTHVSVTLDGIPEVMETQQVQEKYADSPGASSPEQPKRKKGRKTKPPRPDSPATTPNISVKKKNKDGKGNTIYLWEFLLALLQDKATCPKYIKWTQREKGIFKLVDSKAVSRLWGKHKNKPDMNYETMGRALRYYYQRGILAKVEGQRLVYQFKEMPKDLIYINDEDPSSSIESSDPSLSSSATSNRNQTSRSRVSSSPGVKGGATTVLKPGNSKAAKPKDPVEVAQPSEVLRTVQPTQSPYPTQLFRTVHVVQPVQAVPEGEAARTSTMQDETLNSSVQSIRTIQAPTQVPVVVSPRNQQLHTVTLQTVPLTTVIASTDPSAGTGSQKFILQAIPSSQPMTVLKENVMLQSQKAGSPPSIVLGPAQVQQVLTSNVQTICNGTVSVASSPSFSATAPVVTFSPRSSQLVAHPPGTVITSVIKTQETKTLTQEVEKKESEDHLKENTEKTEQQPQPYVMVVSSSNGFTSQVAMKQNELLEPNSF
Chain of ELF4 (Q99607 whole entry): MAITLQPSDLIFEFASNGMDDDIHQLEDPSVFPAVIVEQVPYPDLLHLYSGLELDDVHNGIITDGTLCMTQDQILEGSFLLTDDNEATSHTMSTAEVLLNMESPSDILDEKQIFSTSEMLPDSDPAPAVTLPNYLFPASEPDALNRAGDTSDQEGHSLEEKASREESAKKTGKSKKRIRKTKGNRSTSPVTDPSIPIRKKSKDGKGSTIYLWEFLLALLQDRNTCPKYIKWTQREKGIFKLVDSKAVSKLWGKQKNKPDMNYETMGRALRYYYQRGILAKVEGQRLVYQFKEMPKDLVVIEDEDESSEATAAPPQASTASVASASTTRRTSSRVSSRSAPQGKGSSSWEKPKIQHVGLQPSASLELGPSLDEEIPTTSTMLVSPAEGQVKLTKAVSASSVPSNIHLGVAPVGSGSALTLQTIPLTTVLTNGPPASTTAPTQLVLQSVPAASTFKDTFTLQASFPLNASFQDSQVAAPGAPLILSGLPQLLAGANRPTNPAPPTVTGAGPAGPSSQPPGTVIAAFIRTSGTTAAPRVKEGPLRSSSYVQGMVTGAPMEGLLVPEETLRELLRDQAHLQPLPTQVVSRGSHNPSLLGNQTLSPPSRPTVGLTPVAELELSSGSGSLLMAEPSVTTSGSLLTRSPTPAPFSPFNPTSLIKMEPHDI
Chain of ETV6 (P41212 whole entry): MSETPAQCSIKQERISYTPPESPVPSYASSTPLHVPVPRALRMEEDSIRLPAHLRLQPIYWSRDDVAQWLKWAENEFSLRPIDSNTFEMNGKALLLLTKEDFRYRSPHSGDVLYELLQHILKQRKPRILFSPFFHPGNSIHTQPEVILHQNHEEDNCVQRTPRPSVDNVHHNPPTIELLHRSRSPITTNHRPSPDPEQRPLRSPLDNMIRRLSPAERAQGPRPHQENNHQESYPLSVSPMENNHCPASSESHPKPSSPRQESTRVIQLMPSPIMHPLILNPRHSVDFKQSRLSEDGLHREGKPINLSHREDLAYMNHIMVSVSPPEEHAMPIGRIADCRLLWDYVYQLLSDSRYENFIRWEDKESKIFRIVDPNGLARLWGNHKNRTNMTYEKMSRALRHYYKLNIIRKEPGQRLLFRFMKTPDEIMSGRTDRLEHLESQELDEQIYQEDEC

As to GATCAT, the binding signal was 1.01 fold enrichment (6-mer frequency, TF over GST control) in the assay with ELF1; 1.1 fold enrichment (6-mer frequency, TF over GST control) with ELK3; 1.3 fold enrichment (6-mer frequency, TF over GST control) with HSF1; 1.07 fold enrichment (6-mer frequency, TF over GST control) with ELK4; 1.05 fold enrichment (6-mer frequency, TF over GST control) in the assay with ELF3; 1.48 fold enrichment (6-mer frequency, TF over GST control) with CRX. The binding signal with ERF was 1.09 fold enrichment (6-mer frequency, TF over GST control); with ETV3L, 1 fold enrichment (6-mer frequency, TF over GST control); with ETV7, 1.04 fold enrichment (6-mer frequency, TF over GST control).

Regarding CGAATG, the binding signal in the assay with GABPA is 1.12 fold enrichment (6-mer frequency, TF over GST control); with ELF1 it was 1.05 fold enrichment (6-mer frequency, TF over GST control); in the assay with EHF, 1.05 fold enrichment (6-mer frequency, TF over GST control); with SPI1 it was 1.03 fold enrichment (6-mer frequency, TF over GST control); with ELK3, 1.01 fold enrichment (6-mer frequency, TF over GST control); with FEV, 1.01 fold enrichment (6-mer frequency, TF over GST control). For the same sequence, the binding signal in the assay with HSF1 was 1.5 fold enrichment (6-mer frequency, TF over GST control); with ELF4, 1.13 fold enrichment (6-mer frequency, TF over GST control); with ELK4, 1.07 fold enrichment (6-mer frequency, TF over GST control); with ELF3 it was 1.12 fold enrichment (6-mer frequency, TF over GST control); with ERF, 1.02 fold enrichment (6-mer frequency, TF over GST control); with ETS2, 1.14 fold enrichment (6-mer frequency, TF over GST control). Also, the binding signal with ETV7 was 1.08 fold enrichment (6-mer frequency, TF over GST control); in the assay with ETV6 it was 1.11 fold enrichment (6-mer frequency, TF over GST control).
